D1 potentiator: enhances dopamine response at the human D1 receptor; potentiation, % at 10 µM; AID 504651; P21728; 0.036% of 360,000 active; HEK293 TREx D1 cells, calcium flux, dopamine EC20 potentiation; in the data active means potentiation above about 30%; further: 0% is about no effect
D1 agonist: agonists of human D1 dopamine receptor; activation, % at 2 µM; 1% of 360,000 active; P21728; HEK293 T-REx D1 cells, calcium flux, agonist mode; in the data active means activation above about 30%; further: 0% is about no effect
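Agonism was scored from calcium flux recorded over 180 s (1 read/s) after pintool compound addition, following a 10-cycle baseline. Cells were inducible force-coupled HEK293 TREx D1, plated overnight at 30 C and loaded with no-wash calcium dye.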
DRD3 antagonist: D3 dopamine receptor (human) antagonism. 2.5% of 360,000 active. P35462. max response, negative = inhibition, %. D3R cells, DiscoveRx beta-arrestin luminescence, antagonist mode; active compounds read low; in the data active means max response below about -50%; inconclusive means no clear call, values can overlap the other calls; further: on the % scale 0 is the no-effect control and ±100 the full control effect
Target sequence (P35462 whole entry, looked up): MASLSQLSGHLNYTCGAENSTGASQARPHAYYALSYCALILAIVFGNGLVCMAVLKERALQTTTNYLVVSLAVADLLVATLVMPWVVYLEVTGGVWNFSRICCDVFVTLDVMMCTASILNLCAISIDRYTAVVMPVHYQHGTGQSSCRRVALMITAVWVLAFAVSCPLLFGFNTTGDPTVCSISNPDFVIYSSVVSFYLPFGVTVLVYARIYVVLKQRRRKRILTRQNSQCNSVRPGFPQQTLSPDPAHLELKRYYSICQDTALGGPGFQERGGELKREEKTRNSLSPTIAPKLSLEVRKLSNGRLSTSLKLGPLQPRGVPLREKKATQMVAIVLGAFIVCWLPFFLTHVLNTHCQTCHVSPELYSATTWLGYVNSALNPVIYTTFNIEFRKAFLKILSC
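Cells expressing the human receptor were seeded at 1500 cells/well, incubated overnight at 37 degrees C in 5% CO2, then exposed to library compounds with dopamine controls for 90 minutes at 37 degrees C before luminescent detection.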
DRD3 agonist: D3 dopamine receptor (human) agonism | max activation, % | 0.58% of 410,000 active | D3R DiscoveRx beta-arrestin cells, luminescence, 90 min | AID 652048; in the data active means max activation above about 30%; further: 0% is about no effect
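Agonist-mode cell screen: cells plated at 1500/well and incubated overnight at 37 °C, then exposed to library compounds for 90 min at 37 °C. Detection reagent was added for 30–60 min at room temperature, and luminescence was read.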
D1 antagonist: blocks dopamine activation of the human D1 receptor | 3.2% of 360,000 active | AID 504652 | activity change, negative = inhibition, % at 10 µM | HEK293 TREx D1 cells, calcium flux, dopamine EC80; active compounds read low | P21728; in the data active means activity change below about -30%; further: on the % scale 0 is the no-effect control and ±100 the full control effect
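Tetracycline-induced HEK293 Trex D1 cells, force-coupled to calcium, dye-loaded; compounds added and read 180 s, then EC80 dopamine added and calcium flux tracked kinetically another 180 s.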
Active calls of the source: *; ! = a repeat was not active. Shown are actives, neighbours in structure and some others; about 6.1% of the full set was active somewhere.

Screening CC(=O)N1c2ccc(S(=O)(=O)N3CCCCCC3)cc2CC1C(=O)NCc1ccc(Cl)cc1 (centres undefined) returned D1 potentiator 0.8, D1 agonist 0.8, DRD3 agonist 5.3 and D1 antagonist 7.9.
Screening CCC(CNc1cc(OC)cc2cccnc12)NC1CCCCC1 (centres undefined) returned D1 potentiator -0.4, D1 agonist 3.6, DRD3 antagonist -56.8*, DRD3 agonist -16.1 and D1 antagonist -20.6.
`COc1ccc(N2CCN(C(=O)CSc3c4c(nc5ccc(Cl)cc35)CCCC4)CC2)cc1` gave D1 potentiator -1.2, D1 agonist 4.6, DRD3 agonist -12.1 and D1 antagonist 14.1.
CC(=O)Nc1cc(C(=O)NCc2ccc(F)cc2)ccc1Sc1ccc(C)cc1 was read as D1 potentiator -0.8, D1 agonist -3.1, DRD3 agonist 9.2 and D1 antagonist -39.3*.
Screening CC1C=CCC2C(=O)N(c3cccc(C(=O)Nc4ccc(Br)cc4)c3)C(=O)C12 (centres undefined) returned D1 potentiator -1.6, D1 agonist 0.6, DRD3 antagonist -20.5, DRD3 agonist -3.6 and D1 antagonist -11.4.
CC(=O)Nc1cc(-c2ccc(C(=O)NC3CC3)cc2)cn2c(-c3cccc(C(F)(F)F)c3)cnc12 was read as DRD3 antagonist 20.1 and DRD3 agonist 12.2.
Screening COC(=O)C1=NN(C(=O)c2ccccc2)C(O)(c2ccc([N+](=O)[O-])cc2)C1 (centres undefined) returned D1 potentiator -7.5, D1 agonist 86.3*, DRD3 antagonist -14.6, DRD3 agonist -7.0 and D1 antagonist -2.3.
CCCNC(=O)CSc1nc2[nH]ncc2c(=O)[nH]1 was read as D1 potentiator 3.5, D1 agonist 2.4, DRD3 antagonist -0.1, DRD3 agonist -1.3 and D1 antagonist -0.7.
Screening O=C(Nc1ccccc1)c1ccc(CN2CCC(Cc3ccccc3)CC2)cc1 returned DRD3 antagonist -51.2* and DRD3 agonist -12.7.
COc1ccc(S(=O)(=O)N2CCOC2CNC(=O)C(=O)NCCCN2CCCC2=O)cc1OC (centres undefined) was read as DRD3 antagonist -23.0 and DRD3 agonist -3.8.
Screening Cc1ccc(OCC(=O)NNC(=O)Cc2ccc(S(=O)(=O)N3CCOCC3)s2)cc1 returned D1 potentiator -2.3, D1 agonist 1.6, DRD3 antagonist -15.3, DRD3 agonist -13.5 and D1 antagonist -49.3*.
For COc1ccccc1NC(=O)Nc1ccc(N2CCOCC2)cc1 the results were D1 potentiator 0.3, D1 agonist -0.8, DRD3 antagonist -16.0, DRD3 agonist 7.5 and D1 antagonist -42.6*.
For CCOc1c2ccc(C(=O)NCCc3cccs3)cc2nn1CC the results were D1 potentiator -3.0, D1 agonist 3.8, DRD3 antagonist 1.3, DRD3 agonist -24.7 and D1 antagonist -13.8.
O=C(CCC(=O)N/N=C/c1cc(Cl)cc(Cl)c1O)NCc1ccccc1 was read as D1 potentiator 5.5, D1 agonist 1.3, DRD3 antagonist -53.7*, DRD3 agonist -7.3 and D1 antagonist -7.6.
`COCCCNC(=O)c1ccc2c(c1)N(Cc1ccccc1)C(=O)c1ccccc1S2` gave D1 potentiator 0.5, D1 agonist -1.6, DRD3 agonist -10.7 and D1 antagonist 0.4.
Screening C=CCNC(=O)c1onc(CSc2ccccn2)c1C(=O)NCC=C returned D1 potentiator -0.1, D1 agonist 1.7, DRD3 antagonist 10.7, DRD3 agonist -15.6 and D1 antagonist -60.0*.
`CSc1ccc(C2CC(=O)Nc3c2c(=O)n(C)c(=O)n3C)cc1` (centres undefined) gave D1 potentiator -7.5, D1 agonist 4.3, DRD3 antagonist -3.9, DRD3 agonist 5.3 and D1 antagonist -4.9.
Screening O=C(OCCN1C(=O)c2cccc3c(N4CCOCC4)ccc(c23)C1=O)c1ccc(Cl)cc1 returned D1 potentiator 0.5, D1 agonist 92.9*, DRD3 antagonist 10.4, DRD3 agonist 4.0 and D1 antagonist -1.8.
Screening CC1=C(C(=O)Nc2ccc(C)cc2C)C(c2ccc(O)cc2)n2nc(SCC(=O)c3ccc(C)cc3)nc2N1 (centres undefined) returned D1 potentiator -1.7, D1 agonist 1.4, DRD3 agonist 21.4 and D1 antagonist 21.0.
For Cc1ccc2nc(SCC(=O)c3c[nH]c4ccccc34)[nH]c2c1 the results were D1 potentiator -5.5, D1 agonist 8.4, DRD3 antagonist -1.6, DRD3 agonist -8.4 and D1 antagonist -20.1.

Assay outcomes as filed in PubChem BioAssay.
